The whole screen tested about 650,000 compounds, of which about 6,800 (1%) were called active. What follows is part of a selection rich in actives, with near analogues and random picks from the rest. Values without a mark were called inactive. Cut-off read from the data, not from the text of the source: active = activation above about 4.9%; inactive = the rest.
What follows are molecules tested against G-protein coupled receptor 151 (Homo sapiens) (UniProt Q8TDV0) (assay: activates the human receptor GPR151, primary screen, cell-based, PathHunter beta-arrestin, luminescence (AID 1508602;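 note: 0% = median of compound wells and 100% = cells with positive control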)). Conditions: PathHunter beta-arrestin GPR151 cells, at 11.2 µM, stronger effect = higher value.
Sequence of G-protein coupled receptor 151 (Homo sapiens) (Q8TDV0 whole entry, looked up): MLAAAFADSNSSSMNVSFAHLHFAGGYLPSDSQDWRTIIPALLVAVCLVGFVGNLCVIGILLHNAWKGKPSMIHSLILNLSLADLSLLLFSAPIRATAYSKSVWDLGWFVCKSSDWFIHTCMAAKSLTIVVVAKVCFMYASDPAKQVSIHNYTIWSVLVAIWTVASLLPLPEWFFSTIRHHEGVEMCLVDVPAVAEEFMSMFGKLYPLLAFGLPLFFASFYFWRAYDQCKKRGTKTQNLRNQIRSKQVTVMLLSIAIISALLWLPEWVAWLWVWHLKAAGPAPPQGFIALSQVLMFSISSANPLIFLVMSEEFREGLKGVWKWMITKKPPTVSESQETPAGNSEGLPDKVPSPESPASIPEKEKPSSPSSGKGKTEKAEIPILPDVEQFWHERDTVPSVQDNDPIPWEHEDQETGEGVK

Compared with `O=C(NCCc1ccc(N2CCCC2)cc1)c1ccc(F)cc1`, `Nc1cc(Cl)ccc1C(=O)OCC(=O)Nc1ccc(N2CCCCC2)cc1` is higher in activation: 0.277% for the first, 2.3% for the second.

Compared with `CCn1c(NCc2ccccc2OC)nc2ccccc21`, `OCCn1c(SCCSc2nc3ccccc3n2CCO)nc2ccccc21` is lower in activation: -0.109% for the first, -0.408% for the second.

Going from `C#CCOc1ccc(C=C2C(=O)NC(=S)NC2=O)cc1Cl` to `C=CCN1C(=O)/C(=C\c2cc(Br)ccc2OCC)C(=O)NC1=S`, the activation rises from -0.112% to 0.0155%.

Compared with `C/C(=N\NC(=O)CNC(=O)c1ccccc1Br)c1ccccc1`, `COc1ccc(/C=N/NC(=O)CN(C)C(=O)c2ccccc2)cc1` is lower in activation: -0.31% for the first, -1.44% for the second.

First: CC(C)(C)c1ccc(OCCNC(=S)NC(=O)c2cncc(Br)c2)cc1
Second: Cc1cccc(C)c1OCC(=O)OCCNC(=O)c1cccnc1
The activation of the first is lower: 0.8% for the first, 2.35% for the second.

Compared with `COc1ccc(-c2c(C)nn3c(NCCN(C)C)cc(C)nc23)cc1`, `Cc1ccc(C(=O)Nc2ccc(N(C)C)cc2)cc1C` is lower in activation: 0.306% for the first, -2.22% for the second.

First: O=C1NC2(CCCC2)C(=O)N1Cc1nnc(-c2ccccc2Br)o1
Second: O=C1CCCC2=C1C(c1ccccc1[N+](=O)[O-])c1c([nH]c(=O)[nH]c1=O)N2 (stereo unspecified)
The activation of the first is higher: 0.439% for the first, -0.211% for the second.

Compared with `CS(=O)(=O)N(CC(=O)Nc1ccc(F)cc1F)c1cccc([N+](=O)[O-])c1`, `CS(=O)(=O)N(CC(=O)Nc1ccc(F)cc1F)c1cc(Cl)c(Cl)cc1Cl` is lower in activation: -0.142% for the first, -0.649% for the second.

First: COc1cc(NC(=O)c2cccc(Br)c2)ccc1NC(=O)c1ccco1
Second: Cc1cccc(C(=O)Nc2ccc(C(=O)Nc3ccc(C(=O)Nc4ccccc4C)cc3)cc2)c1
The activation of the first is lower: 0.388% for the first, 2.61% for the second.

Going from `COc1ccc(NC(=O)c2sc3ncnc(N4CCCCC4)c3c2C)cc1OC` to `COc1ccccc1N1CCN(c2ncnc3sc(C(=O)Nc4ccc5c(c4)OCCO5)c(C)c23)CC1`, the activation falls from 0.695% to -0.8%.

Compared with `CCC(CC)NCc1cc(OC)c(OC)cc1Br`, `CCOc1cc2c(cc1OCC)C(c1ccc(OC)c(C)c1)NCC2` (stereo unspecified) is higher in activation: 0.484% for the first, 0.975% for the second.

Compared with `Cc1ccc([N+](=O)[O-])cc1S(=O)(=O)Nc1cccc(N(C)C)c1`, `O=[N+]([O-])c1ccc(S(=O)(=O)NCCc2ccccc2)cc1` is higher in activation: 0.193% for the first, 0.345% for the second.

Going from `Cc1cc(C)cc(N(C(C)C(=O)Nc2ccc(Cl)cc2)S(C)(=O)=O)c1` (stereo unspecified) to `COCCN1C(=O)c2ccc(C(=O)Nc3ccc(C(=O)O)cc3)cc2C1=O`, the activation rises from -1.25% to -0.197%.

Compared with `O=C1N[C@@H](Cc2ccccc2)C(=O)N2CCN(C(=O)c3ccc(OC(F)(F)F)cc3)C[C@H]12`, `O=C(c1ccccc1)N1CCN(C2CC(=O)N(c3cc(Cl)cc(Cl)c3)C2=O)CC1` (stereo unspecified) is higher in activation: -1.02% for the first, -0.358% for the second.

Compared with `Cc1nc(NC(=O)C23CCC(C)(C(=O)O2)C3(C)C)sc1C` (stereo unspecified), `CC(C)NC(=O)C12CCC(C)(C(=O)O1)C2(C)C` (stereo unspecified) is higher in activation: -1.28% for the first, 0.406% for the second.

Going from `Cc1ccnc(NC(=O)Nc2sc3nc4n(c(=O)c3c2C)CCC(C)CC4)c1` (stereo unspecified) to `C=CCn1c(SCC(=O)N2c3ccccc3CC2C)nc2sc(C)c(C)c2c1=O` (stereo unspecified), the activation falls from 0.22% to 0.176%.

Compared with `CCn1c(C(CC(C)C)NC(=O)C2CC2)nc2cccnc21` (stereo unspecified), `CCC(=O)NC(c1nnc2n1CCN(Cc1ccc3cccnc3c1)CC2)C(C)C` (stereo unspecified) is higher in activation: -0.148% for the first, 0.149% for the second.

Compared with `COc1ccc(C(=O)N2CCCN(c3nc4cc(C)c(C)cc4cc3C#N)CC2)cc1OC`, `CCN(CC)C(=O)C1CCCN(c2nc(NCc3cccc(C(F)(F)F)c3)c3cc(OC)c(OC)cc3n2)C1` (stereo unspecified) is lower in activation: 2.69% for the first, -0.297% for the second.

Compared with `Cc1ccc(C(=O)NCC(=O)OCC(=O)N(C(C)C)C(C)C)cc1C`, `CCOC(=O)C(=O)NCC1COc2ccccc2O1` (stereo unspecified) is higher in activation: -0.906% for the first, 0.866% for the second.

First: CCOc1cc2c(cc1OCC)C(c1cc(F)c(F)c(F)c1)NCC2 (stereo unspecified)
Second: CCOC(=O)C1=C(N)OC2=C(C(=O)CC(C)(C)C2)C1c1cc(OC)ccc1F (stereo unspecified)
The activation of the first is higher: -0.242% for the first, -1.02% for the second.

Going from `O=C(NC1CCCCCC1)c1ccc(NS(=O)(=O)c2cccs2)cc1` to `O=C(NCC1CCCO1)c1ccc(N2CC3CC(C2)c2cccc(=O)n2C3)c(NS(=O)(=O)c2ccc(Cl)cc2)c1` (stereo unspecified), the activation falls from 2.64% to -2.43%.

First: COc1cccc(/C=N/N=C2/NC(=O)CS2)c1O
Second: COc1ccc(/C=N/N=C2/NC(=O)CS2)c(OC)c1
The activation of the first is lower: -1.32% for the first, -0.156% for the second.

Going from `COCCn1c(=NC(=O)c2c(C)cnn2C)sc2cc(Cl)ccc21` to `COCc1c(C(=O)N/N=C/c2cccc(F)c2)nnn1-c1nonc1N`, the activation rises from -0.961% to -0.56%.

Compared with `Cc1ccc(-c2csc(Nc3ccccc3)n2)c(C)c1`, `Cc1cccc(Nc2nc(-c3ccc(I)cc3)cs2)c1` is lower in activation: 0.521% for the first, -1.86% for the second.

Compared with `Cc1ccc(OCCN2CCNCC2)c(Cl)c1`, `COc1cc(S(=O)(=O)NCCN2CCOCC2)ccc1Br` is lower in activation: 0.0124% for the first, -1.15% for the second.

First: CC(C)C(=O)NC(C)c1nnc2n1CCN(Cc1cccc3ncccc13)CC2 (stereo unspecified)
Second: O=C(Cc1ccc(Cl)cc1)NCc1nnnn1C1CCCCC1
The activation of the first is higher: 0.68% for the first, -1.64% for the second.

Compared with `Cc1cc(OCC(=O)NNC(=O)COc2ccc(Br)cc2Br)cc(C)c1Cl`, `COc1cc(C(=O)NCCC(=O)NCC2COc3ccccc3O2)cc(OC)c1OC` (stereo unspecified) is lower in activation: 0.12% for the first, -0.141% for the second.

First: CC(C)c1nc2sc3c(NCCCO)ncnc3c2c2c1COC(C)(C)C2
Second: CC(C)N(CCNc1cc(N2CCOCC2)ncn1)C(C)C
The activation of the first is higher: 1.25% for the first, -0.393% for the second.

Going from `CCCN1C(=O)c2ccc(C(=O)Nc3ccc(O)cc3C(=O)O)cc2C1=O` to `CCCc1cc(=O)[nH]c(Nc2cccc(O)c2)n1`, the activation rises from -4.67% to 0.777%.

Compared with `O=C(CCC1=NS(=O)(=O)c2ccccc2N1)N1CCN(c2ccccc2)CC1`, `c1ccc(CNc2nc(Nc3ccc(N4CCOCC4)cc3)nc3c2ncn3-c2ccccc2)cc1` is higher in activation: 0.684% for the first, 1.12% for the second.

First: O=[N+]([O-])c1ccc(Nc2nc(Cl)nc(NCCN3CCOCC3)n2)cc1
Second: FC(F)(F)c1cccc(CNc2nc(Nc3ccc(N4CCOCC4)cc3)nc3c2ncn3-c2ccsc2)c1
The activation of the first is higher: 3.01% for the first, 0.773% for the second.

Compared with `O/N=C(\C(=N\O)c1ccccc1)c1ccccc1`, `Cc1ccc(N2C(=O)C3ON(c4ccc(Cl)cc4)C(c4ccco4)C3C2=O)cc1` (stereo unspecified) is lower in activation: -0.0395% for the first, -1.12% for the second.

Compared with `COC(=O)Cc1ccc(NC(=S)N2CCC(C(N)=O)CC2)cc1`, `CCN(CC)C(=O)C1CCCN(c2ncc(C)c(Nc3ccc(N4CCOCC4)cc3)n2)C1` (stereo unspecified) is higher in activation: -0.283% for the first, 0.13% for the second.

Going from `FC(F)(F)c1cccc(CNc2ncnc3nc(N4CCOCC4)[nH]c23)c1` to `FC(F)(F)c1cccc(CNc2ccnc(N3CCOCC3)n2)c1`, the activation falls from 1.38% to 0.285%.

Compared with `COc1ccc(Cl)cc1NC(=O)C1c2cc(OC)c(OC)cc2C(=O)N(C)C1c1ccc(OC)c(OC)c1` (stereo unspecified), `O=C(NCc1ccccc1)N(CCN1CCCC1)Cc1cc2cc3c(cc2[nH]c1=O)OCO3` is lower in activation: 4.36% for the first, -0.475% for the second.

First: Cc1[nH]n(-c2nc3c(c(=O)[nH]2)CCCC3)c(=O)c1CCO
Second: COCCNc1nc2nonc2nc1N1CCC(N2C[C@@H](C)O[C@@H](C)C2)CC1
The activation of the first is lower: -1.77% for the first, -0.822% for the second.

Going from `O=C(/C=N/Nc1ccc([N+](=O)[O-])cc1[N+](=O)[O-])c1ccco1` to `Cc1ccc(S(=O)(=O)C2(C(=O)Nc3ccc([N+](=O)[O-])cn3)CC2)cc1`, the activation falls from 0.644% to 0.544%.

For `C#CCOc1ccc(Br)cc1/C=C1\NC(=S)N(C)C1=O`, the activation was 5.86% (active).
For `Cc1cccc(OCCNC(=S)NC(=O)c2cccnc2)c1`, the activation was 7.55% (active).
In the case of `CS(=O)(=O)N(CC(=O)Nc1ccc(F)cc1F)c1ccc(F)cc1`, the activation is reported as 7.88% (active).
In the case of `COc1cc(NC(=O)c2sc3ncnc(N4CCCCC4)c3c2C)cc(OC)c1OC`, the activation is reported as 5.99% (active).
For `CC12CCC(C(=O)NC3CCCCC3)(OC1=O)C2(C)C` (stereo unspecified), the activation was 4.96% (active).
With `CCOc1cc2c(cc1OCC)C(c1ccc3ccccc3c1)NCC2` (stereo unspecified) the activation was 5.53% (active).
`COc1cc(/C=N/N=C2/NC(=O)CS2)ccc1OC(=O)c1ccccc1C` was tested, and the activation was 10.4% (active).
For `Cc1ccc(NC(=O)c2cccc(N(C)C)c2)cc1NC(=O)c1ccc(O)cc1`, the activation was 8.84% (active).
In the case of `Cc1ccc(Nc2nc(-c3ccccn3)cs2)cc1C`, the activation is reported as 11.2% (active).
With `CC(C)C(=O)NC(C)c1nnc2n1CCN(Cc1ccc3cccnc3c1)CC2` (stereo unspecified) the activation was 5.04% (active).
In the case of `CCCN1C(=O)c2ccc(C(=O)Nc3ccc(C(C)=O)cc3)cc2C1=O`, the activation is reported as 6.33% (active).
In the case of `COc1ccc(Br)cc1C(=O)NCC1COc2ccccc2O1` (stereo unspecified), the activation is reported as 5.44% (active).
For `FC(F)(F)c1ccc(Cn2cnc3c(NCc4cccc(C(F)(F)F)c4)nc(Nc4ccc(N5CCOCC5)cc4)nc32)cc1`, the activation was 5.04% (active).
For `CCN(CC)C(=O)C1CCCN(c2ncc(C)c(NCc3cccc(C(F)(F)F)c3)n2)C1` (stereo unspecified), the activation was 5.92% (active).
For `Cc1cnc(Nc2ccc(N3CCOCC3)cc2)nc1NCc1cccc(C(F)(F)F)c1`, the activation was 6.5% (active).
`O=C(/C=C/Nc1ccccc1NS(=O)(=O)c1ccc([N+](=O)[O-])cc1)c1ccco1` was tested, and the activation was 6.93% (active).
For `CCc1ccc(S(=O)(=O)NCCOc2cc(N3CCOCC3)ncn2)cc1`, the activation was 5.88% (active).

From PubChem BioAssay AID1508602 (The Scripps Research Institute Molecular Screening Center, 2020)
